In PubChem BioAssay AID720504 (National Center for Advancing Translational Sciences (NCATS), 2013):
About 10,000 (2.8%) of roughly 360,000 compounds were called active. About 4% were inconclusive and are not listed. Shown is part of a subset that was picked to be rich in actives. Values without a mark were called inactive. Calls follow the shape of the dose curve; as a rule, active = well fitted inhibition curve with a large enough effect; inconclusive = small, poorly fitted or top-dose-only effect; inactive = flat fitted curve, though single readings scatter.

Target: Serine/threonine-protein kinase PLK1 (Homo sapiens) (UniProt P53350)
Sequence (P53350 whole entry, looked up, the tested form may be a part): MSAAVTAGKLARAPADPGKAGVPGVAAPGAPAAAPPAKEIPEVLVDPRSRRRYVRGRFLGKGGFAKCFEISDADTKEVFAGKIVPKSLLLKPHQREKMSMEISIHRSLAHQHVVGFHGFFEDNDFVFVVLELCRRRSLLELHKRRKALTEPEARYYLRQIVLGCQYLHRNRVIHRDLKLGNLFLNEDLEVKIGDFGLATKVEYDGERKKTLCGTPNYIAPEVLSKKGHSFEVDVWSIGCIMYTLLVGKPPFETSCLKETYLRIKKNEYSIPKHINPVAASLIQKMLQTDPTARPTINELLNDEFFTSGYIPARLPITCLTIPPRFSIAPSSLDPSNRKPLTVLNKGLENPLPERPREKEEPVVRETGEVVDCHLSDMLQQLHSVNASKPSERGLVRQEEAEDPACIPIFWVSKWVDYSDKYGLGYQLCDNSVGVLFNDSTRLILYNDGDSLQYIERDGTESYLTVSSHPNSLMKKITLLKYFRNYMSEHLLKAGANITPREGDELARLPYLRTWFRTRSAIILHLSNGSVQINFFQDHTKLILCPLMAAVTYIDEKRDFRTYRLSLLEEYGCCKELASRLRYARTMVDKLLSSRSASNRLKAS
Test: qHTS for Inhibitors of PLK1-PDB (polo-like kinase 1 - polo-box domain): Primary Screen; also: nearly all actives have a fitted effect of over 65% in size; as to max response, negative = inhibition: series mostly up to about 57 µM
Settings: Plk1 PBD binding of FITC phosphopeptide, fluorescence polarization
% is scaled to controls: 0 for no effect and ±100 for the full control effect; potency is read from the fitted curve at half-maximal effect.

Going from `Nc1nc2c(ncn2[C@@H]2O[C@H](CNCc3ccc(OCCCN4CCOCC4)cc3)[C@@H](O)[C@H]2O)c(=O)[nH]1` to `O=C(/C=C/[C@H]1O[C@@H](n2cnc3c(NC(=O)c4ccccc4)ncnc32)[C@H](O)[C@@H]1O)NCc1ccccc1`, the max response, negative = inhibition falls from -2.1% to -4.8%.

Compared with `COc1cccc(-c2cnc(C(O)c3ccccc3OC)[nH]2)c1` (stereo not drawn), `COc1cccc(-c2cc3nc(NCCOc4ccccc4Cl)n(C)c(=O)c3s2)c1` is higher in max response, negative = inhibition: -12.1% for the first, -5.38% for the second.

First: CCCc1cc(=O)oc2c(C)c(OCC(=O)Nc3ccccn3)ccc12
Second: CCCc1cc(=O)oc2c(C)c(OCC(=O)NCc3ccccn3)ccc12
The max response, negative = inhibition of the first is higher: 7.66% for the first, 0.145% for the second.

Going from `COc1ccc(C(C)C)cc1-c1ccc2nncn2c1` to `CCCc1c(-c2ccccc2F)ncn1Cc1ccccc1OC`, the max response, negative = inhibition rises from -3.26% to -1.08%.

First: O=C(Nc1ccccc1)c1ccccc1Br
Second: O=C(Nc1ccc(S(=O)(=O)Nc2ccccn2)cc1)c1ccccc1
The max response, negative = inhibition of the first is lower: -3.61% for the first, -2.45% for the second.

Going from `COCCCN1C(=O)C(CC(=O)NCc2cccs2)CC(C(=O)N2CCOCC2)=C1C` (stereo not drawn) to `CCN(CC)C(=O)C1=C(C)N(Cc2ccc(F)cc2)C(=O)C(CC(=O)NCc2cccc3ccccc23)C1` (stereo not drawn), the max response, negative = inhibition falls from -4.29% to -13.9%.

Going from `CC(Sc1nnc2c(n1)C1CCC2(C)C1(C)C)C(=O)Nc1ccccc1` (stereo not drawn) to `CCOC(=O)c1c(NC(=O)C(C)Sc2c[nH]c3ccccc23)sc2c1CCC2` (stereo not drawn), the max response, negative = inhibition falls from 1.59% to -20.8%.

First: CSc1nc(N(C)NC(=O)c2cccc(C)c2)c2ccccc2n1
Second: Cc1ccc(C(=O)Nc2nc(N)n(-c3ccccc3)n2)cc1
The max response, negative = inhibition of the first is higher: -6.24% for the first, -8.25% for the second.

Going from `CC(C)NC(=O)C1(C)CCCCCN1C(=O)c1ccc(-c2ccccc2)cc1` (stereo not drawn) to `COC(=O)c1cn(C(=O)c2ccc(Cl)cc2)c2ccccc12`, the max response, negative = inhibition rises from -8.92% to -5.55%.

First: COc1ccc(-c2ccc(CN3C(C(C)C)C(=O)N(Cc4cn(CC5CCCCC5)nn4)CCS3(=O)=O)cc2)cn1 (stereo not drawn)
Second: Cc1ccc(CN(C)C[C@@H]2OCc3cnnn3CCCC(=O)N([C@@H](C)CO)C[C@H]2C)cc1
The max response, negative = inhibition of the first is lower: -14.8% for the first, -4.71% for the second.

Compared with `COC(=O)C1(C(=O)OC)C[C@H](c2ccccc2)N(Cc2ccccc2OC)[C@@H]1c1ccccc1`, `COc1ccccc1NC(=O)[C@H](COCc1ccccc1)NC(=O)OC(C)(C)C` is higher in max response, negative = inhibition: -15.2% for the first, -12.1% for the second.

First: Cc1ccccc1-c1csc(C(O)c2cccc(Cl)c2)n1 (stereo not drawn)
Second: COc1ccc(C(C)(O)c2nc(-c3cc(F)cc(F)c3)cs2)cc1 (stereo not drawn)
The max response, negative = inhibition of the first is lower: -10.6% for the first, 4.82% for the second.

First: CCCCn1c(SCC(=O)NCCc2ccc(OC)c(OC)c2)nc2c1c(=O)n(C)c(=O)n2C
Second: CCCCn1c(SCC(=O)N2CCOCC2)nc2c1c(=O)n(C)c(=O)n2C
The max response, negative = inhibition of the first is higher: -1.04% for the first, -13.8% for the second.

Going from `CCCSc1nc2c(c(=O)n(C)c(=O)n2C)n1Cc1ccc(C)cc1` to `CCCCCCn1c(SCC(=O)c2ccccc2)nc2c1c(=O)[nH]c(=O)n2C`, the max response, negative = inhibition falls from -10.2% to -19.2%.

Compared with `COc1ccc(NC(=O)C2Cc3c(-c4ccc(Cl)cc4)ccnc3O2)cc1` (stereo not drawn), `COc1ccc(-c2[nH][nH]c(=O)c2NC(=O)c2ccc([N+](=O)[O-])cc2)cc1` is lower in max response, negative = inhibition: 1.68% for the first, -12.4% for the second.

Compared with `O=C(NCC(O)c1nc2ccccc2[nH]1)c1ccc(Br)cc1` (stereo not drawn), `CCC(c1nc2ccccc2[nH]1)n1c(=O)c(-c2cccs2)nc2ccccc21` (stereo not drawn) is higher in max response, negative = inhibition: -3.2% for the first, 7.42% for the second.

Going from `CC1(C(=O)NCc2ccc3c(c2)OCO3)CCN1CCc1ccccc1` (stereo not drawn) to `Cc1cccc(CNC(=O)c2sc(=O)n(Cc3ccccc3C)c2C)c1`, the max response, negative = inhibition falls from 2.52% to -6.16%.

First: CCN(CC)CCn1c2c(c(SCC(=O)Nc3nc4ccccc4s3)nc1=O)CCCC2
Second: CCOC(=O)c1c(NC(=O)CSc2cn(CC)c3ccccc23)sc2c1CCC2
The max response, negative = inhibition of the first is higher: -2.27% for the first, -5.08% for the second.

Going from `c1ccc(C(=NNc2nc3ccccc3s2)c2ccccn2)cc1` to `OC(c1ccccc1)(c1ccccc1)C1CCN(CCCOc2ccccc2)CC1`, the max response, negative = inhibition rises from -7.03% to 0.305%.

Compared with `OC[C@@H]1CN(C2CCCC2)C[C@H](n2cnc3c(NC4CCC4)ncnc32)O1`, `CCN(CC)c1ncnc2c1ncn2[C@H]1CN(Cc2cccs2)C[C@@H](CO)O1` is higher in max response, negative = inhibition: -3.48% for the first, 2.82% for the second.

Going from `C=CCn1c2c(c3ccccc31)CCC2` to `CC1(C)CC(=O)C=C(c2ccccc2CO)C1=O`, the max response, negative = inhibition rises from -9.68% to -0.138%.

Compared with `COc1cc2c(=O)n(C)c3ccccc3c2cc1OC`, `Cc1cc(C)c(-c2c(O)c3ccccc3n(C)c2=O)c(C)c1` is higher in max response, negative = inhibition: -8.91% for the first, -5.02% for the second.

First: CCOC(=O)c1c(C)[nH]c(C)c1C(=O)COC(=O)/C=C/c1cccc([N+](=O)[O-])c1
Second: COC(=O)c1ccccc1N=NNc1ccc([N+](=O)[O-])cc1
The max response, negative = inhibition of the first is higher: 1.23% for the first, 0.193% for the second.

`Cc1ccnc(NS(=O)(=O)c2ccc(NC(=O)c3oc4ccccc4c3C)cc2)n1` and `Cc1ccnc(NS(=O)(=O)c2ccc(NC(=O)c3ccc(S(=O)(=O)N4CCOCC4)cc3)cc2)n1` are the same in max response, negative = inhibition: -5.87% for the first, -5.87% for the second.

First: CC1(c2cccc(N)c2)OCCO1
Second: CC(C)(C)C1CCC(=O)N2CCC[C@]2(c2ccccc2)C1 (stereo partly drawn)
The max response, negative = inhibition of the first is lower: -12.9% for the first, -8.62% for the second.

First: CCc1nc2ccc(C(=O)N(C)Cc3ccco3)cn2c1N(C)C(=O)Cc1ccccc1
Second: CCc1nc2c(OCCc3cccc(OC)c3)cccn2c1N(C)C(=O)c1ccc(C)cc1
The max response, negative = inhibition of the first is higher: -2.7% for the first, -4.74% for the second.

First: CC1(C(=O)NS(=O)(=O)c2cccc(F)c2)CCN1C(=O)Cc1cc(F)ccc1F (stereo not drawn)
Second: CCCOc1ccc(F)cc1-c1cc(C(=O)NCc2ccc(F)cc2)[nH]n1
The max response, negative = inhibition of the first is higher: 1.7% for the first, -11.9% for the second.

Compared with `C[C@@H]1CN([C@H](C)CO)C(=O)c2cc(-c3ccc(F)cc3)cnc2O[C@H]1CN(C)C(=O)c1ccc(F)cc1`, `C[C@@H]1CCCCO[C@H](CN(C)Cc2ccccc2)[C@@H](C)CN([C@H](C)CO)C(=O)c2cc(NS(=O)(=O)c3ccc(Cl)cc3)ccc2O1` is higher in max response, negative = inhibition: -26.3% for the first, -7.57% for the second.

First: OCCNc1nc(Nc2ccc(Cl)c(Cl)c2)nc2ccccc12
Second: Clc1ccccc1Nc1nc(NCc2cccs2)nc2ccsc12
The max response, negative = inhibition of the first is lower: -0.568% for the first, 0.746% for the second.

Going from `COC(=O)C1=CN(c2c(C)cc(C)cc2C)C(N)=C(C#N)C1c1cccc(F)c1` (stereo not drawn) to `CCc1nc2c(OCC(=O)C(C)(C)C)cccn2c1N(C)C(=O)c1ccccc1F`, the max response, negative = inhibition falls from 0.842% to -11%.

Going from `CC(C)[C@@H](NC(=O)OC(C)(C)C)C(=O)NCC1CCC(C(=O)N[C@@H](Cc2ccccc2)C(=O)O)CC1` (stereo partly drawn) to `CCc1ccccc1NC(=O)CSc1nnc([C@@H](NC(=O)OC(C)(C)C)C(C)CC)o1` (stereo partly drawn), the max response, negative = inhibition falls from 3.75% to -15.7%.

Going from `CC(C)(C)c1ccc(C(CC(=O)O)NS(=O)(=O)Cc2ccccc2)cc1` (stereo not drawn) to `CC(=O)Nc1cc(-c2cccc(CO)c2)cn2c(-c3cccc(C(F)(F)F)c3)cnc12`, the max response, negative = inhibition falls from -2.95% to -14.2%.

Compared with `COc1cc(C(=O)OCCCN2CCOCC2)cc(OC)c1OC`, `COc1cc(N2C(=O)CSC2=S)cc(OC)c1OC` is lower in max response, negative = inhibition: 0.976% for the first, -18.2% for the second.

Going from `CCOC(=O)N1CCN(C(=O)C[C@@H]2C[C@@]3(C(=O)OC)CC(C)(C)CC=C3N(Cc3ccco3)C2=O)CC1` to `CCOC(=O)N1CCN(C(=O)C[C@@H]2C[C@@]3(C(=O)OC)CCCCC=C3N(CCC3=CCCCC3)C2=O)CC1`, the max response, negative = inhibition rises from 2.41% to 4.13%.

Going from `Clc1ccc(-c2cccc3nccn23)cc1` to `O=C1CSC(=S)N1c1ccc(O)cc1`, the max response, negative = inhibition rises from -1.38% to 1.87%.

First: Nc1ncnc2c1ncn2[C@@H]1O[C@H](C(=O)N2CCSC2)[C@@H](O)[C@H]1O
Second: Cc1nnsc1S(=O)(=O)Cc1ccccc1Cl
The max response, negative = inhibition of the first is higher: -1.36% for the first, -7.17% for the second.

With `CCc1cc(=O)oc2c(C)c(OCC(=O)NCCN3CCOCC3)ccc12` the Potency was 21.2 µM (active).
In the case of `CSc1nc(C)cc(SC(C(C)=O)C(=O)Nc2ccccc2)n1` (stereo not drawn), the Potency is reported as 26.7 µM (active).
For `CCOc1ccc(Cn2c(SCCCCC#N)nc3c2c(=O)n(C)c(=O)n3C)cc1OCC`, the Potency was 18.9 µM (active).
For `c1ccc2sc(NN=C3CCCC3)nc2c1`, the Potency was 26.7 µM (active).
For `Cn1c(=O)c([N+](=O)[O-])c(Oc2ccccc2)c2ccccc21`, the Potency was 23.8 µM (active).
With `Cc1ccnc(NS(=O)(=O)c2ccc(NC(=O)c3ccc(S(=O)(=O)N(C)C)cc3)cc2)n1` the Potency was 26.7 µM (active).
In the case of `CC(C)N=C1CCCC1C(=S)SSC(=S)C1CCCC1=NC(C)C` (stereo not drawn), the Potency is reported as 9.47 µM (active).
With `Cc1ccc(C(=O)Nc2c(-c3ccccc3)[nH][nH]c2=O)cc1` the Potency was 23.8 µM (active).
For `CCOC(=O)c1c(NC(=O)C2(C)Cc3ccccc3C(=O)O2)sc2c1CCCC2` (stereo not drawn), the Potency was 23.8 µM (active).
For `O=[N+]([O-])c1c(NCCO)cc(Sc2nc3ccccc3s2)c2nonc12`, the Potency was 1.68 µM (active).
`C[C@@H](NC(=O)OC(C)(C)C)c1nnc(S(=O)(=O)Cc2ccccc2)o1` was tested, and the Potency was 13.4 µM (active).
In the case of `CC(C)Sc1nnc([C@H](Cc2ccccc2)NC(=O)OC(C)(C)C)o1`, the Potency is reported as 23.8 µM (active).
With `CCCCCn1c(SCCC(C)C)nc2c1c(=O)[nH]c(=O)n2C` the Potency was 23.8 µM (active).
`COC(=O)c1ccccc1N=Nc1c(C)[nH][nH]c1=O` was tested, and the Potency was 23.8 µM (active).
`O=C1CSC(=S)N1c1ccc(Cl)c(Cl)c1` was tested, and the Potency was 26.7 µM (active).
`O=C(Nc1ccccc1)c1nnsc1S(=O)(=O)c1ccc(Cl)cc1` was tested, and the Potency was 4.74 µM (active).
